Assay outcomes (PubChem)
Pf Dd2 inh = qHTS Primary assay for Inhibitors of Plasmodium falciparum Dd2 growth in vitro; P. falciparum Dd2 growth, SYBR Green, 72 h; Potency, µM (highest dose often 28.9 µM), most hits filed as inhibitors; hit rate 4.3% among 120,000; active = well fitted inhibition curve with a large enough effect; note: nearly all actives have a fitted effect of over 65% in size
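Infected erythrocytes (Dd2, 0.3% parasitemia, 2.5% hematocrit final) are added to compound in RPMI-1640/Albumax II medium, grown 72 h at 37C in low oxygen, then lysed with saponin/Triton-X containing SYBR Green and read by fluorescence.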
Each line names hits and unclear results; the compound was inactive in the other large screens. The full list was thinned out, with hits kept by preference.

CCCC(=O)N1Cc2ccccc2CC2(CCN(C)C2)C1 (stereo not drawn)	Pf Dd2 inh 11µM
Cc1ccc(CNC(=O)c2cc3sccc3n2Cc2ccc(Cl)cc2)cc1	none
O=C(c1cccc(F)c1)N1CCC2(CC1)C(=O)NN=C2c1ccccn1	none
Cn1c(Cn2cccn2)nnc1C1CCCN(Cc2nc(C(N)=O)no2)C1 (stereo not drawn)	none
CCC(=O)N(C1CCOCC1)C1CCN(S(=O)(=O)c2cccnc2)CC1	none
CCn1cc(C(=O)NCCCN(CC(C)C)CC(C)C)c(=O)c2cc(S(=O)(=O)N3CCc4ccccc4C3)ccc21	none
Cc1ccc(N2C(=O)CS(=O)(=O)C23C(=O)N(Cc2ccc(Cl)cc2)c2ccccc23)cc1C (stereo not drawn)	Pf Dd2 inh 2.24µM
COc1cccc(C(=O)N2CCN(c3cc(C(F)(F)F)nc(C)n3)CC2)c1OC	none
CN(CC(=O)N1CC[C@H](N(C)C)[C@H](CCC(=O)O)C1)Cc1ccccc1F	none
O=C(c1ccc2c(c1)OCO2)N1CCCC2(CC(c3ccccc3)=NO2)C1 (stereo not drawn)	none
O=S1(=O)NCC2(CCN(Cc3c[nH]c4ccccc34)C2)Oc2ncccc21 (stereo not drawn)	none
CCc1nncn1C1CCN(C(=O)Nc2ccc(F)c(Cl)c2)C1 (stereo not drawn)	none
COCC1CN(C(=O)CC2CCN(C(C)=O)CC2)CC12CCNCC2 (stereo not drawn)	none
CCO[C@H]1CN(Cc2cc3c(cc2OC)OCCCO3)C[C@@H]1O	none
CC1(CNC(=O)c2ccccc2Cl)CCOCC1	none
COc1cc(Cl)c(C)cc1NC(=O)c1cn(CC(C)C)c(=O)c2cc(OC)c(OC)cc12	none
NC(=O)c1ccc(NC(=O)C[C@H]2NC(=O)c3ccccc3NC2=O)cc1	none
CCOc1ccccc1CN1CC(CO)C2(CCNCC2)C1 (stereo not drawn)	none
O=C(c1ccc(=O)[nH]n1)N1C[C@H]2OC(=O)N(CCCN3CCOCC3)[C@H]2C1	none
CC(=O)c1ccc(NC(=O)c2cnn(-c3cccc(F)c3)c2-n2cccc2)cc1	none
Cc1ccc(-c2nnc(C3CN(C(=O)CC(C)(C)C)CC34CCOCC4)o2)cc1 (stereo not drawn)	none
O=C(c1cccnc1)N1CCC2(CC1)CC(OCC1CC1)CCO2 (stereo not drawn)	none
CC(=O)N1Cc2ccccc2CC2(CCN(Cc3ccncc3)C2)C1 (stereo not drawn)	none
COc1ccc(OC)c(S(=O)(=O)N2CCCC2c2nncn2Cc2ccncc2)c1 (stereo not drawn)	none
Cc1ccccc1C(=O)Nc1ccc2nc(SCCOc3ccccc3)sc2c1	none
O=C(c1ccccc1OCC1CCCN(CCCc2ccccc2)C1)N1CCCC1 (stereo not drawn)	none
Cc1ccccc1NC(=O)CSc1nc2ccc(NC(=O)c3ccccc3)cc2s1	none
O=C(c1cccc(-c2ncc[nH]2)c1)N1CCCC(O)(CN2CCCC2)C1 (stereo not drawn)	none
O=C(Nc1cc(F)c(F)c(F)c1)N1CCC(n2cnnc2C2CC2)C1 (stereo not drawn)	none
CCOc1ccccc1CN1CCc2nc(N3CCN(c4ccccc4F)CC3)ncc2C1	Pf Dd2 inh 8.9µM
COc1ccc(-c2noc(-c3cccn3CC(=O)Nc3ccc(F)cc3)n2)cc1F	Pf Dd2 inh 3.2µM
O=C1NC(=NC2CCCCC2)C2(CCN(Cc3ccsc3)CC2)N1c1cccnc1	none
CCNC(=O)N1CCCCCCNC(=O)[C@@H]2C[C@@H](c3nc(-c4cccnc4)no3)C[C@@H]21	none
O=C(C[C@@H]1CCNC[C@@H]1Cc1cc(-c2ccccc2)on1)N1CCC(n2c(=O)[nH]c3ccccc32)CC1	none
CCOc1ccc2c(c1)c(=O)c(C(=O)c1ccc3c(c1)OCO3)cn2Cc1ccc(F)cc1	none
CN(c1ncnc2c1c(-c1ccccc1)cn2-c1ccc(F)cc1)C1CCCCC1	none
CN(CCN1CCCCCC1)C(=O)c1cc(COc2ccccc2)[nH]n1	Pf Dd2 inh 7.94µM
O=c1c2ccccc2nc(/C=C/c2cccc3ccccc23)n1-c1ccccc1Cl	none
O=C1NC(C(=O)NCc2ccc3c(c2)OCO3)Cn2cccc21 (stereo not drawn)	none
CSc1ccc(C(=O)N2CCN(Cc3ccccc3)CC(O)C2)cc1 (stereo not drawn)	none
COc1ccc(CNC(=O)c2cc(-c3ccc(OC)cc3)nc3n[nH]c(-c4cccc([N+](=O)[O-])c4)c23)cc1	none
COCCOC1CN(C2CCN(Cc3cccc(F)c3)CC2)C12CCCCC2 (stereo not drawn)	Pf Dd2 inh 3.55µM
CCC1(O)CCC12CCN(C(=O)c1ccsc1)CC2 (stereo not drawn)	none
O=C(c1ccccc1F)N1CCC(O)(c2csc(CN3CCc4ccccc4C3)n2)CC1	Pf Dd2 inh 3.2µM
O=C([C@H]1C[C@H](Oc2ccccc2)CN1C(=O)NCc1ccccc1)N1CCOCC1	none
CCc1cccc(-n2nnnc2N2CCN(C(=O)Nc3ccc(C)c(Br)c3)CC2)c1	none
CCCN(CC1CCOC1)S(=O)(=O)c1ccccc1C (stereo not drawn)	none
CC1=C[C@@H](CN2CCC(O)CC2)[C@H](C(C)C)C[C@H]1Cc1nnc(-c2ccc(N(C)C)cc2)o1	Pf Dd2 inh 3.55µM
CNC(=O)[C@@H]1C[C@@H](O)CN1C1CCN(C(=O)c2noc(C)c2Cc2c(C)noc2C)CC1	none
Cc1ccc(C(=O)N2CCc3sc(C(=O)O)cc3C2)cc1	none
CSc1ncc(CN2CCOC(Cc3cccc(C(F)(F)F)c3)C2)cn1 (stereo not drawn)	none
O=C(NCC(F)F)c1cc(Br)cn2ccnc12	none
O=C(NC1CC(=O)N(CCCc2ccccc2)C1)c1ccoc1 (stereo not drawn)	none
CCc1ccc2c(c1)NC(c1ccc(C)cc1)=NC(c1cccs1)=N2	Pf Dd2 inh 12.6µM
COc1ccc(Cl)cc1NC(=O)Cn1cnc2sc(C)c(S(=O)(=O)N3CCN(c4ccccc4OC)CC3)c2c1=O	Pf Dd2 inh 10µM
Cc1ccc(NC(=O)N2CC(C(=O)N(C)C)C3(CCOCC3)C2)cc1 (stereo not drawn)	none
CC(C)c1nc2c(c(-c3ccc(O)cc3)n1)CN(Cc1cccnc1)CC2	none
COC(=O)c1c(NC(=O)/C=C/c2ccc(OC)c(OC)c2)sc2c1CCC2	none
COc1cc2c(=O)c(C(=O)c3ccc(C)c(C)c3)cn(Cc3ccccc3)c2cc1OC	Pf Dd2 inh 12.6µM
O=C(C1CCCC1)N1CCC(CCOc2ccc(F)cc2)C1 (stereo not drawn)	none
NCCCC(=O)N1CCC2(CC1)CC(NC(=O)CN)c1ccccc12 (stereo not drawn)	none
CC(C)c1nncn1C1CCN(S(=O)(=O)c2cccc(F)c2)CC1	none
O=C([C@@H]1C[C@H](Oc2ccccc2)CN1C(=O)CC1CCCC1)N1CCOCC1	none
CC(=O)N1CC2(CCN(CC3CC3)CC2)Cc2ccccc21	none
CCOc1ccc(-c2cc3nc(C4CCN(C(=O)OC(C)(C)C)CC4)c(C(=O)Nc4ccc(C)cc4C)cn3n2)cc1	Pf Dd2 inh 8.91µM
O=C(c1ccccn1)N1CCCC2(COc3ccccc3[S+](=O)([O-])N2)C1 (stereo not drawn)	none
COC(=O)c1ccc(NC(=O)c2c(NCc3ccc(OC)c(OC)c3)sc3c2CCCC3)cc1	Pf Dd2 inh 11µM
O=c1[nH]c(C2CCCN(CC3CC3)C2)nn1-c1ccccc1 (stereo not drawn)	none
CC1=C[C@@H](CNC(=O)C2CC2)[C@H](C(C)C)C[C@H]1Cc1nc2ccncc2[nH]1	none
COc1ccc2[nH]c(C[C@@H]3C[C@@H](C(C)C)[C@H](CNC(=O)C4CCC4)C=C3C)nc2n1	Pf Dd2 inh 11.2µM
CCOC(=O)c1c(NC(=O)c2cc(Cl)ccc2Cl)sc2c1CCCC2	none
